4 compounds from PubChem BioAssay (EPA / NIEHS) can be followed below.

Records with an inconclusive call do not appear. Calls of active or inactive are those of the source. The calls were made as follows, unless noted: active = hit-call score of the fitted dose curve at least 0.9, where 1 is the maximum; inactive = score below 0.9.

For experiment [1], the target named is Estrogen-related receptor gamma (Homo sapiens) (UniProt P62508). Description: ATG_ERRg_TRANS: Attagene TRANS-FACTORIAL HepG2 Assay for human Estrogen-Related Receptor gamma (ERRg) (AID 2282977; active = hit-call score of the fitted dose curve at least 0.9, where 1 is the maximum;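 also: hits increase reporter signal over DMSO so potencies reflect activators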). Particulars: HepG2 Attagene TRANS reporter, ERRg transactivation. Summed up: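 Transient HepG2 transfectants, 24 h compound exposure, GAL4-UAS reporter mRNA by RT-PCR/6-FAM labelling/capillary electrophoresis; positive direction vs DMSO.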

Experiment [2] addresses Glucocorticoid receptor (Homo sapiens) (UniProt P04150). Description: ATG_GR_TRANS: Attagene TRANS-FACTORIAL HepG2 Assay for human Glucocorticoid Receptor (GR) (AID 2282978; active = hit-call score of the fitted dose curve at least 0.9, where 1 is the maximum;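 also: activators score as hits since higher reporter transcript over DMSO is fitted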). The following applies: HepG2 Attagene TRANS GR reporter, mRNA transcription. A digest of the protocol: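 HepG2 transient transfection, multiple reporter units, GAL4-UAS under NR-GAL4 chimera control. 24 h treatment. Reporter mRNA by RT-PCR/CE fluorescence, DMSO as negative control.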

Experiment [3] in a line: ATG_M_06_TRANS: Attagene TRANS-FACTORIAL HepG2 Assay for M06 Transcription Factor (Internal Marker) (AID 2282983; active = hit-call score of the fitted dose curve at least 0.9, where 1 is the maximum;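 also: reporter transcript level by RT-PCR then capillary electrophoresis fluorescence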). The following applies: HepG2 Attagene TRANS M06 internal marker reporter. Summed up: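 HepG2 cells transiently transfected with GAL4-UAS multiple reporter units, dosed 24 h. Reporter RNA reverse-transcribed, PCR-amplified, 6-FAM-labeled, HpaI-digested and quantified by capillary electrophoresis; this internal-marker signal fitted upward relative to DMSO.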

Experiment [4] can be described thus: ATG_M_32_TRANS: Attagene TRANS-FACTORIAL HepG2 Assay for M32 Transcription Factor (Internal Marker) (AID 2282984; active = hit-call score of the fitted dose curve at least 0.9, where 1 is the maximum;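 also: transcript level of a background control reporter unit measured by RT-PCR and capillary electrophoresis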). The following applies: HepG2 Attagene TRANS M32 internal marker reporter. Summed up: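 HepG2 cells transiently transfected with multiple GAL4-UAS reporter transcription units, dosed for 24 hours; reporter mRNA quantified by RT-PCR, 6-FAM primer extension, HpaI digestion and capillary electrophoresis. Gain-of-signal fitted versus DMSO baseline; internal background-control marker.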

Experiment [5] deals with Nuclear receptor subfamily 4 group A member 2 (Homo sapiens) (UniProt P43354). Description: ATG_NURR1_TRANS: Attagene TRANS-FACTORIAL HepG2 Assay for human Nuclear Receptor Related Protein 1 (NURR1) (AID 2282985; active = hit-call score of the fitted dose curve at least 0.9, where 1 is the maximum). Particulars: HepG2 Attagene TRANS reporter, mRNA readout. Summed up:
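HepG2 cells transiently transfected with GAL4-UAS reporter units and chimeric NR-Gal4 constructs; chemical exposure 24 h. Reporter mRNA quantified by RT-PCR, fluorescent labelling and capillary electrophoresis; gain of signal fitted relative to DMSO baseline.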

Experiment [6] has as its target Transcriptional activator Myb (Homo sapiens) (UniProt P10242). Description: ATG_Myb_CIS: Attagene CIS-FACTORIAL HepG2 Assay for human Myeloblastosis (Myb) Proto-Oncogene Transcription Factor (AID 2282986). Particulars: HepG2 Attagene CIS-FACTORIAL Myb reporter transcription; actives raise or lower the signal. A digest of the protocol: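 Multiplexed cis-reporter system in HepG2: transient transfection, 24 h treatment, mRNA readout by RT-PCR and capillary electrophoresis. Both increases and decreases are scored versus DMSO negative control.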

In experiment [7] the target is Nuclear respiratory factor 1 (Homo sapiens) (UniProt Q16656). Description: ATG_NRF1_CIS: Attagene CIS-FACTORIAL HepG2 Assay for human Nuclear Respiratory Factor 1 (NRF1) Orphan Gene (AID 2282987). The following applies: HepG2 NRF1 cis-element reporter, Attagene multiplex; actives raise or lower the signal. Summed up:
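Endogenous factor activity was captured via cis-element-driven reporter transcripts in HepG2 cells. Following 24 h chemical treatment, transcripts were quantified by RT-PCR and capillary electrophoresis.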

Experiment [8] can be described thus: ATG_NFI_CIS: Attagene CIS-FACTORIAL HepG2 Assay for human Nuclear Factor I (NFI) (AID 2282989). Particulars: HepG2 cis-regulatory reporter, NFI response element transcription; actives raise or lower the signal. Summed up: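 After transient transfection of HepG2 with cis-promoter reporter constructs and 24 h dosing, RNA is reverse-transcribed, amplified, 6-FAM end-labelled and HpaI-digested before capillary analysis. Bidirectional curve fitting against DMSO.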

In experiment [9] the target is Myc proto-oncogene protein (Homo sapiens) (UniProt P01106). Description: ATG_Myc_CIS: Attagene CIS-FACTORIAL HepG2 Assay for human Myelocytomatosis (Myc) Proto-Oncogene Transcription Factor (AID 2282990). The following applies: HepG2, Attagene cis-reporter transcription factor activity; actives raise or lower the signal. Summed up:
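HepG2 cells transiently transfected with multiple cis-promoter-driven reporter transcription units, so endogenous TF activity is read. After 24 h compound exposure, reporter mRNA was quantified by RT-PCR, 6-FAM labelling, HpaI digestion and capillary electrophoresis; bidirectional fit versus DMSO.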

A short description of experiment [10]: ATG_NF_kB_CIS: Attagene CIS-FACTORIAL HepG2 Assay for human Nuclear Factor Kappa B (NF-kB) (AID 2282991). The following applies: HepG2 Attagene cis-factorial NF-kB reporter mRNA; actives raise or lower the signal. Summed up: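 After 24 h compound incubation, transfected HepG2 cells yield total RNA; reporter cDNA is PCR-amplified, end-labelled with 6-FAM, HpaI-digested and analysed on a genetic analyser. Endogenous factor activity, DMSO-referenced bidirectional fit.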

A short description of experiment [11]: ATG_NRF2_ARE_CIS: Attagene CIS-FACTORIAL HepG2 Assay for human Nuclear Factor Erythroid 2 Related Factor 2 (NFR2) response to Antioxidant Response Elements (ARE) (AID 2282992). Particulars: HepG2 Attagene ARE/NRF2 reporter, transcription factor activity; actives raise or lower the signal. A digest of the protocol: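 Cis-factorial assay: transfected HepG2 reporter library, 24 h dosing, mRNA readout via RT-PCR/CE; DMSO-referenced bidirectional analysis.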

Experiment [12] is described as follows: ATG_Oct_MLP_CIS: Attagene CIS-FACTORIAL HepG2 Assay for human Octamer-Binding Transcription Factor (Oct) (AID 2282993). Particulars: HepG2 Attagene cis-factorial Oct reporter, mRNA; actives raise or lower the signal. Summed up: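 Cells of the HepG2 line express promoter-controlled reporter sequences whose mRNA levels, after 24 h treatment, are measured by RT-PCR and capillary electrophoresis. Increases and decreases are scored relative to DMSO.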

The target in experiment [13] is Cellular tumor antigen p53 (Homo sapiens) (UniProt P04637). Description: ATG_p53_CIS: Attagene CIS-FACTORIAL HepG2 Assay for human p53 Transcription Factor (AID 2282994). The following applies: HepG2 p53 cis-element reporter, Attagene mRNA; actives raise or lower the signal. Summed up:
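Using HepG2 hepatoma cells carrying cis-acting multiplexed reporters, mRNA induction is detected after a 24 h exposure. Gain- and loss-of-signal responses are fitted relative to DMSO-treated cells.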

Experiment [14] deals with Bile acid receptor (Homo sapiens) (UniProt Q96RI1). Description: ATG_FXR_TRANS: Attagene TRANS-FACTORIAL HepG2 Assay for Farnesoid X Receptor (FXR) (AID 2282979; active = hit-call score of the fitted dose curve at least 0.9, where 1 is the maximum;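 also: hits raise reporter mRNA above DMSO so AC50 marks FXR activation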). Particulars: HepG2 Attagene TRANS FXR-GAL4 reporter transcription. A digest of the protocol: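 HepG2 cells were transiently transfected with GAL4-UAS reporters driven by chimeric NR-Gal4 proteins and dosed for 24 h. Reporter mRNA was quantified by RT-PCR, fluorescent labelling, HpaI digestion and capillary electrophoresis, with gain of signal scored versus DMSO.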

In experiment [15] the target is Oxysterols receptor LXR-alpha (Homo sapiens) (UniProt Q13133). Description: ATG_LXRa_TRANS: Attagene TRANS-FACTORIAL HepG2 Assay for human Liver X Receptor alpha (LXRa) (AID 2282980; active = hit-call score of the fitted dose curve at least 0.9, where 1 is the maximum). Particulars: HepG2 Attagene TRANS reporter, LXRa transactivation. A digest of the protocol:
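HepG2 cells transiently transfected with GAL4-UAS reporter units for chimeric NR-Gal4 proteins, exposed to chemicals for 24 h. Reporter mRNA quantified by RT-PCR and capillary electrophoresis; gain of signal fitted relative to DMSO.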

Experiment [16] deals with Hepatocyte nuclear factor 4-alpha (Homo sapiens) (UniProt P41235). Description: ATG_HNF4a_TRANS: Attagene TRANS-FACTORIAL HepG2 Assay for human Hepatocyte Nuclear Factor 4 alpha (HNF4a) (AID 2282982; active = hit-call score of the fitted dose curve at least 0.9, where 1 is the maximum). The following applies: HepG2 HNF4a transactivation reporter, mRNA readout. Summed up: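 HepG2 cells transiently transfected with multiplexed GAL4-UAS reporter units responsive to chimeric NR-GAL4 proteins; compound exposure 24 h. Reporter mRNA quantified by RT-PCR, 6-FAM labelling, HpaI digestion and capillary electrophoresis; gain of signal versus DMSO baseline.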

For experiment [17], the target named is Oxysterols receptor LXR-beta (Homo sapiens) (UniProt P55055). Description: ATG_LXRb_TRANS: Attagene TRANS-FACTORIAL HepG2 Assay for human Liver X Receptor beta (LXRb) (AID 2282981; active = hit-call score of the fitted dose curve at least 0.9, where 1 is the maximum). The following applies: HepG2 Attagene TRANS GAL4-LXRb reporter, mRNA. Summed up:
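HepG2 cells transiently transfected with multiple reporter transcription units carrying chimeric NR-Gal4 proteins acting on GAL4-UAS reporters; compound exposure 24 h. Reporter mRNA quantified by RT-PCR, 6-FAM labelling, HpaI digestion and capillary electrophoresis; gain of signal versus DMSO.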

The nature of experiment [18]: BSK_3C_TissueFactor: BioMAP Diversity Plus: 3C Assay for Tissue Factor Biomarker Activity (AID 2282997). The following applies: BioMAP 3C HUVEC, tissue factor biomarker readout; actives raise or lower the signal. Summed up:
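HUVEC were treated 24 h, then surface tissue factor measured by ELISA and fitted bidirectionally against DMSO. Parallel SRB total-protein staining assessed overt cytotoxicity at the same time point.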

The nature of experiment [19]: BSK_3C_uPAR: BioMAP Diversity Plus: 3C Assay for Urokinase-type plasminogen activator receptor (uPAR) Biomarker Activity (AID 2282998). Particulars: BioMAP 3C HUVEC, uPAR biomarker ELISA; actives raise or lower the signal. A digest of the protocol: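 Endothelial primary cells of human umbilical vein origin received test chemical; 24 h later uPAR was assayed by ELISA. Fitting was bidirectional, DMSO as negative control.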
Background: In an ELISA, binding on a coated surface is turned into a signal by an enzyme label.

Experiment [20] in a line: BSK_3C_VCAM1: BioMAP Diversity Plus: 3C Assay for Vascular cell adhesion molecule 1 (VCAM1) Biomarker Activity (AID 2282999). Particulars: BioMAP 3C HUVEC, VCAM1 ELISA, cytokine-stimulated; actives raise or lower the signal. Summed up: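 Human umbilical vein endothelial cells were dosed with compound for 24 h, after which cell-surface VCAM-1 was quantified by ELISA. Bidirectional curve fitting used DMSO as negative control and activity baseline.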

Sequence of Nuclear receptor subfamily 4 group A member 2 (Homo sapiens) (P43354 whole entry, looked up, the tested form may be a part): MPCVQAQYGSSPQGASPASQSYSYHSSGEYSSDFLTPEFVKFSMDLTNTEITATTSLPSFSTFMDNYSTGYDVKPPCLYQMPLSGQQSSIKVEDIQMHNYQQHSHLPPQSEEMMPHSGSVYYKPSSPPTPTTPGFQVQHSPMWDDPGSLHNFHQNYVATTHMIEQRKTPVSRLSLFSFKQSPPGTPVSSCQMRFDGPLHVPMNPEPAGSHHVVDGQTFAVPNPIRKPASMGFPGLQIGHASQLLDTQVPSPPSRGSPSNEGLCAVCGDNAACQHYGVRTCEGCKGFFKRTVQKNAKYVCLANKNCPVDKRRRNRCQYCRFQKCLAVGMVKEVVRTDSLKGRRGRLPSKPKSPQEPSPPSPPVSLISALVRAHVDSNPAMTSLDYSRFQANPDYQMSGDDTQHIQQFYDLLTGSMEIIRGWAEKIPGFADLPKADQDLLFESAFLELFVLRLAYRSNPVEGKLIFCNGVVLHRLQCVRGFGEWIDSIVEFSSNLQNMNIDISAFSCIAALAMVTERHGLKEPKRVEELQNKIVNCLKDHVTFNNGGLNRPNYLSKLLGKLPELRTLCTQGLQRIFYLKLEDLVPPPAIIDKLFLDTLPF
Sequence of Hepatocyte nuclear factor 4-alpha (Homo sapiens) (P41235 whole entry, looked up, the tested form may be a part): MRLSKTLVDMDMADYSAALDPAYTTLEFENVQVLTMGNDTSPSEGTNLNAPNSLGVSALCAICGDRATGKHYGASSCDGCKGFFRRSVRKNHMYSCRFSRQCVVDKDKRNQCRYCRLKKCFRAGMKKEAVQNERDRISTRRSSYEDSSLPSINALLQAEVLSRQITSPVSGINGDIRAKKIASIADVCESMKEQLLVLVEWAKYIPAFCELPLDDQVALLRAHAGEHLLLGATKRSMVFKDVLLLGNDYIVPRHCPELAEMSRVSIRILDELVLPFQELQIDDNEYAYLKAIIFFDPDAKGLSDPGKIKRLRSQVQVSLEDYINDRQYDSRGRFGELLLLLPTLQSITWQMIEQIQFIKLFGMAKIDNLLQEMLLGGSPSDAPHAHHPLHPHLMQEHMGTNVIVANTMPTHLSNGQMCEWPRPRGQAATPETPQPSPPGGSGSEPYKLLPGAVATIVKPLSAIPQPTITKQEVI
Sequence of Estrogen-related receptor gamma (Homo sapiens) (P62508 whole entry, looked up, the tested form may be a part): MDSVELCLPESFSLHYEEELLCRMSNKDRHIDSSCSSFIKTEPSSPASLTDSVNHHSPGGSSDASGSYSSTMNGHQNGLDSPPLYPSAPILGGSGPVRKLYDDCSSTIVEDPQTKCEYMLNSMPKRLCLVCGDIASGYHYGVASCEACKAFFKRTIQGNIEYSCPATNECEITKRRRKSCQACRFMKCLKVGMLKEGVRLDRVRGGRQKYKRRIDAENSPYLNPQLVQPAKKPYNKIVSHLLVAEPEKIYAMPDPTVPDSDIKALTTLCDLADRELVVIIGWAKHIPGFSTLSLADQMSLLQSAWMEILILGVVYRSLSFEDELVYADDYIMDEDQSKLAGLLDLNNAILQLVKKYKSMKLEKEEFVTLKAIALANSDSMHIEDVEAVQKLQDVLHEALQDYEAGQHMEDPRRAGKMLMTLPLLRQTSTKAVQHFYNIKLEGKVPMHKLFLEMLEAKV
Sequence of Nuclear respiratory factor 1 (Homo sapiens) (Q16656 whole entry, looked up): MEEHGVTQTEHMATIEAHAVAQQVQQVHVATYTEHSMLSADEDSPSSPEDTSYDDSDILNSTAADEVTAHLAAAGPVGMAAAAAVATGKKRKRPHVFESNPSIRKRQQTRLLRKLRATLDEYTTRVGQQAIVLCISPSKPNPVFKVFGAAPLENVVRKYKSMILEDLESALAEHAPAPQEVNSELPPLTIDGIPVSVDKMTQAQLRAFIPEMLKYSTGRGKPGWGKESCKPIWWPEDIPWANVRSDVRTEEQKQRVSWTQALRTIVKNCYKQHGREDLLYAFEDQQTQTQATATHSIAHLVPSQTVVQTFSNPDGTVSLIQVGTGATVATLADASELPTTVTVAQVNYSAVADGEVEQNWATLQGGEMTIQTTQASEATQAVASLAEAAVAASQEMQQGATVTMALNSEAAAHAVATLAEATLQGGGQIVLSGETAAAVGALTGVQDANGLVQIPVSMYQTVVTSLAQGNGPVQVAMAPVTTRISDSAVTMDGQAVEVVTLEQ
Sequence of Myc proto-oncogene protein (Homo sapiens) (P01106 whole entry, looked up): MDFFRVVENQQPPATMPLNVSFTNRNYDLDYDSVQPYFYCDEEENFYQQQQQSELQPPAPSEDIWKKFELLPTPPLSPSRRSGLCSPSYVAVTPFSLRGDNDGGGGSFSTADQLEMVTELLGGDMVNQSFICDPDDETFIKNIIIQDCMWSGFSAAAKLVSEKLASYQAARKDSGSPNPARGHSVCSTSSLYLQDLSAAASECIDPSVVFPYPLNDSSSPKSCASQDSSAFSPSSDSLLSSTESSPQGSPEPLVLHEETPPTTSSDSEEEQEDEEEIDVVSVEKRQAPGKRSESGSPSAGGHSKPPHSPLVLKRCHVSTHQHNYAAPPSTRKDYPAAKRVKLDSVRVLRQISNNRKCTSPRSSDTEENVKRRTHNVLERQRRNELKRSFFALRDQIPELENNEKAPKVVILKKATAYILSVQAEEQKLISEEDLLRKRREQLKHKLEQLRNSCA
Sequence of Cellular tumor antigen p53 (Homo sapiens) (P04637 whole entry, looked up): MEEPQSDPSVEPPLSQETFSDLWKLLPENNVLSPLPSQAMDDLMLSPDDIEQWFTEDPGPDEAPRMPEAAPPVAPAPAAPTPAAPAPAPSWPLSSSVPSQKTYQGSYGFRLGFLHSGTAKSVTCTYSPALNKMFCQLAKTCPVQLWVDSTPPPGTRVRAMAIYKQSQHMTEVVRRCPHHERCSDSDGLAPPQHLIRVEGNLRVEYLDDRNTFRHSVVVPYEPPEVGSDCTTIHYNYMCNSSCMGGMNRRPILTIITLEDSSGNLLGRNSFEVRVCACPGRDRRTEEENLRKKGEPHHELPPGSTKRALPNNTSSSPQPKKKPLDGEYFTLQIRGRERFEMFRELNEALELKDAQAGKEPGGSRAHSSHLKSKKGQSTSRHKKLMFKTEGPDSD
Sequence of Bile acid receptor (Homo sapiens) (Q96RI1 whole entry, looked up, the tested form may be a part): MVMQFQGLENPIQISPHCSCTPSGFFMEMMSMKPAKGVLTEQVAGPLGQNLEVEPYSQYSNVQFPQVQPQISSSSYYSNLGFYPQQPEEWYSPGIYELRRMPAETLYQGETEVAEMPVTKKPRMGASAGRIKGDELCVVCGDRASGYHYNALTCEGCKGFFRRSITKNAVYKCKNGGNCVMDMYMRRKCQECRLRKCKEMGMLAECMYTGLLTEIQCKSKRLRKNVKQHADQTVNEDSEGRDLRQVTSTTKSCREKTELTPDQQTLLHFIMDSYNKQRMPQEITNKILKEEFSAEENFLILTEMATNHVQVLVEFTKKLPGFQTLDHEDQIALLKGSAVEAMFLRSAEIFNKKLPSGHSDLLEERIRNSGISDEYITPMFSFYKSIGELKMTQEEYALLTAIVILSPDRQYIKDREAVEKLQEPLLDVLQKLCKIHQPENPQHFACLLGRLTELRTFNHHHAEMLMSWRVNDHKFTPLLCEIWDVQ
Sequence of Glucocorticoid receptor (Homo sapiens) (P04150 whole entry, looked up, the tested form may be a part): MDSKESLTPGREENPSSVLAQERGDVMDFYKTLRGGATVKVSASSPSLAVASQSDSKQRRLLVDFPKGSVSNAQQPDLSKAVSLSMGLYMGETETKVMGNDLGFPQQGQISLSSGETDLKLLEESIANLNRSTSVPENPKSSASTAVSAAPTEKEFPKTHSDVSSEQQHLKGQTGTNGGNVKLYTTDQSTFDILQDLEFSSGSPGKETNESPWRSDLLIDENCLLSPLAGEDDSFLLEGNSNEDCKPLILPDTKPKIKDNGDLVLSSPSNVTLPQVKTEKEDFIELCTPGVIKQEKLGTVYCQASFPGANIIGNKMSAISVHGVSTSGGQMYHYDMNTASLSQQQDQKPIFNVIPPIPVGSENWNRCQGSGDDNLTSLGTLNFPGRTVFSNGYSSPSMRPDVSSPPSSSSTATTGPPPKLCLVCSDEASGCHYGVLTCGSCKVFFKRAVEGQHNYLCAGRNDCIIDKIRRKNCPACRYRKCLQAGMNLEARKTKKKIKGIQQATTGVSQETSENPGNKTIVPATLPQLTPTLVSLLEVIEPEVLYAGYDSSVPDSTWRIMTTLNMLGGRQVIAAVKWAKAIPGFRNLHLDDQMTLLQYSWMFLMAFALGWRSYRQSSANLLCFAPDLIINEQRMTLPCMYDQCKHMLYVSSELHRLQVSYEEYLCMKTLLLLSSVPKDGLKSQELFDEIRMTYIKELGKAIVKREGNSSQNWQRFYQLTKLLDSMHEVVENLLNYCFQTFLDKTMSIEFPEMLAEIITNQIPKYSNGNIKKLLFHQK
Sequence of Transcriptional activator Myb (Homo sapiens) (P10242 whole entry, looked up): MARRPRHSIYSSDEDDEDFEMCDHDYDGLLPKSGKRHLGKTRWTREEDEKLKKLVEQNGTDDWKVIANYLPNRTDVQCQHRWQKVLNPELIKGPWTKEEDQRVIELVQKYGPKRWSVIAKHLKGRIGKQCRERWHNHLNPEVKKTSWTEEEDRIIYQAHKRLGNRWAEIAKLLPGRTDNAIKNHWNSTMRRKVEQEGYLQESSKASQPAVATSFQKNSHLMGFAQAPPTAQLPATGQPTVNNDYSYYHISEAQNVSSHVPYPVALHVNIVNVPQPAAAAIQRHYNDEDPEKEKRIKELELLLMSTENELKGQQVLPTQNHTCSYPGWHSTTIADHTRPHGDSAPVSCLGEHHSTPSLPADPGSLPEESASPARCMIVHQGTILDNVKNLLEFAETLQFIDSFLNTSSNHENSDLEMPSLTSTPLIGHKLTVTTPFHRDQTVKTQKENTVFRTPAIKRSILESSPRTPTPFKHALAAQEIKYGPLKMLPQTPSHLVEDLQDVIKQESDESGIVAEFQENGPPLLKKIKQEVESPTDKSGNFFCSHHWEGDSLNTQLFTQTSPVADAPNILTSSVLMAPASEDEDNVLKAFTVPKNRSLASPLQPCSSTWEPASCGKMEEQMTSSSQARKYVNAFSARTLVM

Usually AC50 stands for the concentration giving half of the maximal activity seen. Regarding `CCCCCCCC/C=C\CCCCCCCC(=O)OCC(O)CO` (stereo unspecified), the result in [1], in [2], in [3], in experiment [4], in [5] and in experiment [6] was inactive. Also, the outcome in experiment [7], in experiment [8], in [9], in [10], in experiment [12] and in [13] was inactive. The AC50 in experiment [11] was 68.4 µM (active).
Regarding `Cc1ccc([N+](=O)[O-])c(C)c1`, the compound was called inactive in [1], in experiment [2], in experiment [14], in experiment [15], in experiment [16] and in experiment [3]. In addition, the compound was classed as inactive in experiment [5], in experiment [6], in experiment [7], in experiment [8], in experiment [9] and in experiment [11]. Besides, the compound was called inactive in experiment [12] and in [13].
As to `FC(F)(F)C(F)(F)C(F)(F)C(F)(F)C(F)(F)C(F)(F)C(F)(F)CCI`, the call in experiment [2], in [14], in experiment [15], in experiment [17], in experiment [16] and in experiment [3] was inactive. Moreover, the compound was called inactive in experiment [4], in [5], in experiment [6], in [7], in [8] and in experiment [9]. Also, the compound was classed as inactive in experiment [10], in experiment [12], in experiment [13], in [18], in experiment [19] and in experiment [20]. Also, the concentration at half-maximal activity (AC50) in experiment [11] is 30.6 µM (active).
`CO[Si](C)(CCC(F)(F)C(F)(F)C(F)(F)C(F)(F)C(F)(F)C(F)(F)F)OC`: the compound was called inactive in experiment [1], in experiment [14], in experiment [17], in [16], in [4] and in experiment [6]. Moreover, the compound was called inactive in [7], in experiment [8], in experiment [9], in experiment [10], in experiment [11] and in [12]. Further, the call in experiment [13], in [18] and in experiment [19] was inactive.
